GCN5L2 inh = qHTS Assay for Inhibitors of GCN5L2 | GCN5L2 HAT assay, ThioGlo1 CoA-SH fluorescence | Potency, µM (titrated, usually from 58.9 µM), without a hit: at the top dose activity change, negative = inhibition, usual class: inhibitors | 0.21% of 390,000 active | Histone acetyltransferase KAT2A (Homo sapiens), Q92830; note: % is set by controls: 0 for no effect and ±100 for the full control effect
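Fluorescence readout, Ex340nm/Em540nm: ThioGlo1 (50uM final) reacts with free CoA thiol released as 20nM GCN5L2 acetylates H3(1-25) peptide (75uM) using acetyl-CoA (70uM). Compound and enzyme sat 15 min beforehand; 20 min room-temperature reaction.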
GLS inh = qHTS for Inhibitors of Glutaminase (GLS); Glutaminase kidney isoform, mitochondrial (Homo sapiens), O94925; GLS enzymatic activity, qHTS titration; Potency, µM (titrated, usually from 45.5 µM), without a hit: at the top dose activity change, negative = inhibition, most hits filed as inhibitors; 0.21% of 410,000 active; note: % is set by controls: 0 for no effect and ±100 for the full control effect
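hKGA in 45 mM KH2PO4 pH 8.2, 0.02% Tween-20 with pin-transferred compounds; 1 mM L-glutamine (stock) plus glutamate oxidase/HRP/Amplex Red coupling added. Fluorescence read initially and after 30 min at RT.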
Tb PFK inh-1 = qHTS Assay to Find Inhibitors of T. brucei phosphofructokinase; ATP-dependent 6-phosphofructokinase (Trypanosoma brucei brucei), O15648; T. brucei PFK, ADP-Glo luminescence; Potency, µM (titrated, usually from 57.5 µM), for the others: top-dose activity, negative = inhibition, usual class: inhibitors; 0.17% of 330,000 active;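 note: 0% = uninhibited 1x PFK enzyme wells and -100% = no-enzyme wells; nearly all actives have a fitted effect of over 60% in size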
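Activity is normalized to no-enzyme wells (full inhibition) and 1.25 nM enzyme wells (no inhibition). Reaction: 0.5 mM F6P, 0.1 mM ATP, 45 min RT, ADP-Glo luminescence; concentration-response curves fitted and classed by quality.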
USP2a inh = qHTS Assay for Inhibitors of Ubiquitin-specific Protease USP2a Using CHOP2 as the Reporter; Ubiquitin carboxyl-terminal hydrolase 2 (Homo sapiens), O75604; USP2 core, Ub-CHOP2 coupled fluorogenic reporter, 485/531; Potency, µM (doses to about 38.3 µM), inactives show at the highest dose activity change, negative = inhibition, hits mostly inhibitors; 0.01% of 330,000 active; AID 463254, 2010;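 note: plate controls were DMSO wells for no effect and full inhibition by NEM control for full effect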
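Deubiquitinase activity read as fluorescence (485/531 nm) after Ub-CHOP2 cleavage activates the enterokinase reporter on its substrate; USP2 core 10nM, Ub-CHOP2 and substrate 25nM each, 30min compound preincubation then 60min RT; data normalized to NEM, curves fitted.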
PGK inhibitor = qHTS Assay to Find Inhibitors of Phosphoglycerate Kinase. Potency, µM (series often up to 57.5 µM), without a hit: top-dose activity change, negative = inhibition, actives largely listed as inhibitors. AID 602233, 2012. Phosphoglycerate kinase, glycosomal (Trypanosoma brucei brucei), P07378. PGK/GAPDH coupled, Kinase-Glo luminescence, 60 min. 0.043% of 380,000 active; note: % is set by controls: 0 for no effect and ±100 for the full control effect; nearly all actives have a fitted effect of over 60% in size
Target sequence (P07378 whole entry, looked up): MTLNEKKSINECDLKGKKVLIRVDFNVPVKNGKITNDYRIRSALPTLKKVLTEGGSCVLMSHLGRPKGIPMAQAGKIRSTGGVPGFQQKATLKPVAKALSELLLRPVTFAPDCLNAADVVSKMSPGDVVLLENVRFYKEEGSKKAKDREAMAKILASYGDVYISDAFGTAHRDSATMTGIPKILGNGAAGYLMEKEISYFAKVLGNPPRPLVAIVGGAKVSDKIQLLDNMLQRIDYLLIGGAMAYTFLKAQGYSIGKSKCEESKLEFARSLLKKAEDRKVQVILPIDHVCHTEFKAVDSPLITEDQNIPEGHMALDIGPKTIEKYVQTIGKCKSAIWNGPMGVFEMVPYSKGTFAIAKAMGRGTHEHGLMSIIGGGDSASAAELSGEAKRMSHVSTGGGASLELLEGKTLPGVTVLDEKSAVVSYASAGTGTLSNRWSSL
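Recombinant glycosomal PGK reaction used 1,3-bisphosphoglycerate generated in-well by GAPDH (100nM final) in 100mM TEA pH 7.6, 5mM MgCl2, 0.01% Tween-20. After 60 minutes at room temperature, ATP was read by Kinase-Glo Plus luminescence end-point.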
Tb PFK KinaseGlo = Tb PFK orthogonal confirmatory assay using ATP depletion (Kinase-Glo Plus) as an alternative measure of Tb PFK activity: Hit Validation; shares compounds with Tb PFK inh-1; Tb PFK enzyme, ATP depletion, Kinase-Glo Plus luminescence; AID 504636, 2011; Potency, µM (doses to about 57.5 µM), for inactives: at the top dose inhibition; 47% of 1,100 active; calls by dose curve; note: nearly all actives have a fitted effect of over 60% in size
Tb PFK inh-2 = Inhibitors of T. brucei phosphofructokinase: Hit Validation | shares compounds with Tb PFK inh-1 | purified T. brucei PFK, ADP-Glo luminescence, 45 min | Potency, µM (highest dose often 57.5 µM), inactives show at the highest dose activity change, negative = inhibition, hits mostly inhibitors | 41% of 1,100 active | AID 504637, 2011;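 note: plate controls were full PFK enzyme control for no effect and no enzyme control for full effect; nearly all actives have a fitted effect of over 60% in size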
Numbers without * were called inactive; i = inactive; ? = inconclusive; nt = no result shown; [ ] = dose if it differs, or a comment. Most compounds without a hit are left out; they make up all but 0.52% or so of the library. Unless noted, calls come from the whole dose curve; as a rule, active = well fitted curve in the direction sought with a large enough effect; inconclusive = small, poorly fitted or top-dose-only effect, or another doubt; inactive = no such curve, though single readings can be large; an effect the other way counts as inactive or inconclusive. Potency is the fitted concentration of half-maximal effect.

SMILES	GCN5L2 inh	GLS inh	Tb PFK inh-1	USP2a inh	PGK inhibitor	Tb PFK KinaseGlo	Tb PFK inh-2
COc1ccccc1/C=C1\C(=O)NC(=S)N(c2ccccc2)C1=O	-8.1%	-11.0%	-3.9%	4.8%	-2.1%	nt	nt
O=C(O)CC1S/C(=N/N=C/c2ccc(-c3ccccc3[N+](=O)[O-])o2)NC1=O (configuration not stated)	-16.8%	3.2%	?	1.3%	-16.2%	-30.6%	?
Clc1ccc(CO[C@@H](Cn2ccnc2)c2ccc(Cl)cc2Cl)cc1	-2.5%[21.4 µM]	nt	nt	nt	nt	nt	nt
c1cc[n+]2c(c1)-c1cccc[n+]1CC2	39.3%	nt	nt	nt	nt	nt	nt
CC[C@H]1C(=O)OC[C@H]1Cc1cncn1C	10.3%[21.4 µM]	nt	nt	nt	nt	nt	nt
CC(=O)OCC1=C(C(=O)O)N2C(=O)C(NC(=O)CCCC(N)C(=O)O)C2SC1 (configuration not stated)	14.6%	nt	nt	nt	nt	nt	nt
N[C@@H](CCl)C(=O)O	2.0%	13.4%	nt	nt	-0.5%	nt	nt
CC[C@H](OC(C)=O)C(C[C@H](C)NC)(c1ccccc1)c1ccccc1	nt	5.0%[99.4 µM]	nt	nt	nt	nt	nt
Oc1ccc(/C=N/Nc2nccnc2Cl)cc1	-17.4%	24.7%	?	-0.6%	11.2µM*	-31.0%	19µM*
Cc1ccc([N+](=O)[O-])cc1NC(=O)Nc1ccc(S(N)(=O)=O)cc1	-6.1%	9.0%	12µM*	5.8%	5.6%	13.5µM*	26.9µM*
Cc1c(Br)c(O)c(Br)c2sc(=O)oc12	-25.3%	14.6%	?	-1.4%	2.7%	14.0%	-28.2%
NCCOc1ccccc1Cc1ccccc1	0.0%	1.4%	19µM*	3.5%	i	?	?
CCCN(CCC)c1c([N+](=O)[O-])cc(C(F)(F)F)cc1[N+](=O)[O-]	-4.9%	nt	nt	nt	nt	nt	nt
O=C1C(=O)N(CCCn2ccnc2)C(c2cccc(Br)c2)/C1=C(\O)c1ccc2c(c1)OCCO2 (configuration not stated)	-6.4%	17.2%	?	-5.6%	-4.5%	?	?
CCN(CC)C(=O)c1c(C)[nH]c(=S)c(C#N)c1-c1ccco1	-24.0%	?	-2.7%	2.6%	3.0%	nt	nt
O=C1/C(=C/c2ccco2)SC(=S)N1c1cccnc1	28.2µM*	11.1%	?	-9.6%	?	4.26µM*	7.57µM*
CN(C)c1ccc([N+](=O)[O-])c([N+](=O)[O-])c1	nt	-13.0%	nt	nt	-3.0%	nt	nt
Cc1ccc(-n2c(O)c(C=Nc3ccc(S(N)(=O)=O)cc3)c(=O)[nH]c2=O)cc1	-6.5%	-2.2%	0.3%	11.6%	-3.4%	nt	nt
O=C(CCNc1ccc(F)c(Cl)c1)c1ccco1	2.3%	21.8%	?	-0.4%	-8.8%	13.5µM*	21.3µM*
C[C@@H]1CC[C@H]2[C@@H](C)C(=O)O[C@@H]3OC4(C)CC[C@@H]1[C@]32OO4	1.0%	nt	nt	nt	nt	nt	nt
O=C(COC(=O)/C=C/c1ccco1)Nc1ncc(C(F)(F)F)cc1Cl	6.6%	-2.3%	16.9µM*	6.7%	12.6µM*	10.7µM*	13.5µM*
O=C(C[n+]1ccn(CCCNP2(=O)C=C(c3ccccc3)OC(c3ccccc3)=C2)c1)c1ccccc1	-2.9%	0.5%	12.4%	1.2%	1.8%	nt	nt
CCC(=O)O[C@@](Cc1ccccc1)(c1ccccc1)[C@H](C)CN(C)C	nt	0.2%[99.4 µM]	nt	nt	nt	nt	nt
Cc1ccc(-c2nc3c(c(SCC(=O)Nc4cccc(C(=O)O)c4)n2)Cc2cccc(C)c2O3)cc1	?	nt	1.69µM*	1.4%	nt	1.07µM*	?
CC(C)N1C(=O)/C(=C/C=C/c2ccco2)C(=O)N(Cc2ccco2)C1=O	?	?	-25.6%	?	?	nt	nt
SMILES	GCN5L2 inh	GLS inh	Tb PFK inh-1	USP2a inh	PGK inhibitor	Tb PFK KinaseGlo	Tb PFK inh-2
CCC(=O)CCCCC[C@@H]1NC(=O)[C@H]2CCCCN2C(=O)[C@H]([C@@H](C)CC)NC(=O)[C@H](Cc2cn(OC)c3ccccc23)NC1=O	-22.1%	nt	nt	nt	nt	nt	nt
CCCCCCCCCCCCCCCCOC[C@@H](COP(=O)([O-])OCC[N+](C)(C)C)OC(C)=O	10.2%	nt	nt	nt	nt	nt	nt
O=C(O)[C@@H](c1ccccc1)N1Cc2ccccc2C1=O	-6.8%	-1.1%	?	0.2%	-4.3%	?	?
Cc1cc(O)c(-c2cc(O)c(C)cc2O)cc1O	15.8µM*	?	12µM*	1.2%	i	3.01µM*	8.49µM*
COc1ccc(OC)c(-c2c3cc(O)c(=O)cc-3oc3cc(O)c(O)cc23)c1	?	-2.4%	9.53µM*	?	?	?	3.79µM*
CC[C@H](O)C(C[C@H](C)N(C)C)(c1ccccc1)c1ccccc1	nt	-3.9%[99.4 µM]	nt	nt	nt	nt	nt
c1cnc(N2CCC3(CCNCC3)CC2)nc1	-4.2%	nt	nt	nt	nt	nt	nt
CC(N)Cc1ccc2c(c1)OCO2 (configuration not stated)	nt	-2.1%	nt	nt	nt	nt	nt
N#Cc1ccc(NC(=O)CCNC(=O)c2ccco2)cc1Cl	-0.8%	0.0%	-0.7%	2.3%	-4.6%	nt	nt
O=S(=O)(O)c1cc(OS(=O)(=O)c2ccccc2)cc2ccccc12	-2.6%	0.2%	23.9µM*	0.0%	-0.9%	?	?
CCC1COC(Cn2cncn2)(c2ccc(Cl)cc2Cl)O1 (configuration not stated)	17.8%	nt	nt	nt	nt	nt	nt

Source: PubChem BioAssay
